Experimental findings from PubChem BioAssay AID1259421 (Broad Institute, 2018) are described below.

Several values for one entry are separate records, joined by “and”; a condition that tells them apart may be missing. Equal values may be shown once. Screen size: about 6,400 compounds; about 610 (9.5%) were called active. No stated cut-off is given here; in the data, active means activity change below about -70%; inconclusive means no clear call, values can overlap the other calls; inactive means above that. This excerpt belongs to a sample that is enriched for actives. Some compounds were tested as several samples or in several runs, with calls that do not always agree.

This assay can be described thus: Toxoplasma gondii ME49Luc growth in HeLa cells, luciferase, no IFN-y, primary screen (AID 1259421). The conditions noted are these: T. gondii ME49Luc in HeLa, 72 h, stronger effect = lower value, concentration not given here.
Regarding `CC(=O)O[C@]1(C(C)=O)CC[C@H]2[C@@H]3C=CC4=CC(=O)CC[C@]4(C)[C@H]3CC[C@@]21C`, the activity change, negative = inhibition is 8.87% (inactive).
The same measure for `c1ccc(-c2ccc(C(c3ccccc3)n3ccnc3)cc2)cc1` (configuration not stated): -68.3% (inactive) and -81.5% (active); for `Cn1cnnc1Sc1c([N+](=O)[O-])ncn1C`: 23.4% (inactive) and 9.93% (inactive); for `NC(COCc1ccccc1)C(=O)O` (configuration not stated): 2.58% (inactive).
The same measure for `O=C(O)Cc1ccc2c(c1)C(=O)c1ccccc1CO2`: 19.3% (inactive).
The same measure for `C[C@@H](Oc1ccc2[nH]nc(/C=C/c3cnn(CCO)c3)c2c1)c1c(Cl)cncc1Cl`: -81.2% (active); for `O=C(c1ccc(C(=O)N2CCC(N3CCCC3)CC2)c(Nc2ccccc2)c1)N1CCC(N2CCCC2)CC1`: -4.76% (inactive); for `CC1(C)O[C@@H]2CC3C4C[C@H](F)C5=CC(=O)CC[C@]5(C)C4[C@@H](O)C[C@]3(C)[C@]2(C(=O)CO)O1` (some centres not stated): -1.03% (inactive) and -3% (inactive).
Regarding `CC[C@H](CO)Nc1nc(NCc2ccccc2)c2ncn(C(C)C)c2n1`, the activity change, negative = inhibition is -9.71% (inactive).
The same measure for `C/C(=C(/CCOC(=O)C(C)C)SS/C(CCOC(=O)C(C)C)=C(\C)N(C=O)Cc1cnc(C)nc1N)N(C=O)Cc1cnc(C)nc1N`: -5.95% (inactive).
As for `CCCCCCCCCCCCCCCCCC(=O)OCC(O)CO` (configuration not stated), the activity change, negative = inhibition is 5.64% (inactive).
Regarding `C[C@H]1[C@H](C)CC[C@]2(C(=O)O)CC[C@]3(C)C(=CCC4[C@@]5(C)C[C@@H](O)[C@H](O)[C@@](C)(CO)C5[C@H](O)C[C@]43C)[C@H]12` (some centres not stated), the activity change, negative = inhibition is -87.6% (active).
Turning to `C[C@H](NC(=O)C(C)(C)Oc1ccc(C(F)(F)F)cn1)[C@@H](Cc1ccc(Cl)cc1)c1cccc(C#N)c1`, the activity change, negative = inhibition was -17.6% (inactive).
On to `CO[C@H]1C[C@H](O[C@H]2[C@H](C)[C@@H](OC3O[C@H](C)C[C@H](N(C)C)[C@H]3OC(C)=O)[C@@H](C)C[C@]3(CO3)C(=O)[C@H](C)[C@@H](OC(C)=O)[C@@H](C)[C@@H](C)OC(=O)[C@@H]2C)O[C@@H](C)[C@@H]1OC(C)=O` (some centres not stated), for which the activity change, negative = inhibition is 5.2% (inactive).
The same measure for `C[C@]12CCC(=O)C=C1CCC1C2[C@@H](O)C[C@@]2(C)C1CC[C@]2(O)C(=O)CO` (some centres not stated): -3.05% (inactive); for `CNC(=O)[C@@H](NC(=O)[C@H](CC(C)C)[C@H](O)C(=O)NO)C(C)(C)C`: 11.5% (inactive).
Take `Cc1cc(-c2ccc(CC(=O)Nc3ccc(-c4cccnc4)cc3)cc2)ccn1`: the activity change, negative = inhibition was 6.98% (inactive).
The same measure for `CC[C@@H]1C(=O)N(C)c2cnc(Nc3ccc(C(=O)NC4CCN(C)CC4)cc3OC)nc2N1C1CCCC1`: -62.8% (inactive); for `COc1ccc(C(=O)/C=C/c2ccccc2)cc1`: 157% (inactive).
The same measure for `Cc1nc2c(-c3cnc(N)nc3)nc(N3CCOCC3)nc2n1C(C)C`: -14% (inactive); for `CC[C@@H](C(=O)O)[C@@H]1O[C@@H]([C@@H](C)[C@H](O)[C@H](C)C(=O)[C@H](CC)[C@H]2O[C@]3(C=C[C@@H](O)[C@]4(CC[C@@](C)(C5CC[C@](O)(CC)[C@H](C)O5)O4)O3)[C@H](C)C[C@@H]2C)[C@@H](C)C[C@H]1C` (some centres not stated): -82.4% (active); for `C=CC(=O)Nc1cccc(Nc2nc(Nc3ccc(N4CCN(C(C)=O)CC4)cc3OC)ncc2C(F)(F)F)c1`: 15.7% (inactive).
Consider `COC(=O)[C@H](CC(C)C)NC(=O)[C@@H](N)CC(C)C`, for which the activity change, negative = inhibition is 4.82% (inactive).
The same measure for `CCCCC(=O)O[C@]1(C(=O)CO)CCC2C3CCC4=CC(=O)CC[C@]4(C)C3[C@@H](O)C[C@@]21C` (some centres not stated): 0.149% (inactive) and 0.816% (inactive).
`CC(=O)[C@@]1(O)CCC2C3CCC4=CC(=O)CC[C@]4(C)C3CC[C@@]21C` (some centres not stated): the activity change, negative = inhibition was 6.92% (inactive) and 3.13% (inactive).
For `C#C[C@]1(O)CCC2C3CCC4=CC(=O)CC[C@@H]4C3CC[C@@]21C` (some centres not stated), the activity change, negative = inhibition was -91% (active).
The same measure for `C[C@H]1O[C@@H](O[C@H]2[C@@H](O)C[C@H](O[C@H]3[C@@H](O)C[C@H](O[C@H]4CC[C@]5(C)C6CC[C@]7(C)[C@@H](C8=CC(=O)OC8)CC[C@]7(O)C6CC[C@@H]5C4)O[C@@H]3C)O[C@@H]2C)C[C@H](O)[C@@H]1O` (some centres not stated): -83.2% (active) and -93.3% (active).
